Screening data: PubChem BioAssay, National Center for Advancing Translational Sciences (NCATS)
In the library only some 19% were active in any assay of this set; here they are far more common.
HT1080NT lethal: kills 2HG-producing HT-1080-NT fibrosarcoma cells; Potency, µM (top dose mostly 46.1 µM), actives largely listed as cytotoxic; HT-1080-NT fibrosarcoma viability, CellTiter-Glo ATP luminescence, 48 h; 360,000 tested, 1.6% active;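 also: NT is the 2HG producing partner of a matched IDH1 knockdown line; nearly all actives have a fitted effect of over 55% in size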
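Toxicity toward the 2HG-producing NT line was scored as %Activity, normalised to DMSO and no-cell wells, from CellTiter-Glo luminescence after 48 hours' treatment.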
IL-1B inflam inh: inflammasome signaling inhibition, IL-1 beta readout; THP-1 LPS/ATP IL-1B secretion, AlphaLISA, 16 h; stronger effect = lower value; activity change, % at 57.5 µM; 360,000 tested, 4.7% active; AID 743279; in the data active = activity change below about -50%; inconclusive = mostly about -30% to -49%
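THP-1 cells pretreated 1 hr with compounds (up to 57.5 uM final), then stimulated with LPS (250 ng/mL final) plus ATP (1.25 mM final); secreted IL-1B measured by AlphaLISA after 16 hr, decreased signal indicating inhibition.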
TDP1 cell noCPT: qHTS for Inhibitors of human tyrosyl-DNA phosphodiesterase 1 (TDP1): qHTS in cells in absence of CPT. DT40 Tdp1-/- hTDP1 cells, no CPT, ATP luminescence, 48 h. Potency, µM (doses to about 46.2 µM), usual class: inhibitors. 420,000 tested, 15% active. AID 686978, 2013; also: nearly all actives have a fitted effect of over 55% in size
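Cells were dispensed at 400 per well, compounds added by pin tool, plates incubated ≥48 hr at 37 °C, then CellTiter-Glo added for 30 min at room temperature before luminescence reading. Line: DT40 Tdp1-/- complemented with hTDP1; camptothecin omitted.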
ELG1 DNA repair: blocks ELG1-dependent DNA repair in HEK293T cells; 330,000 tested, 2.3% active; HEK293T ELG1-luciferase reporter, luminescence, 16 h; DNA damage induced by 5-fluorouridine; Potency, µM (series often up to 46.1 µM), most hits filed as inhibitors; AID 504467; also: nearly all actives have a fitted effect of over 55% in size
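Overnight (16 hr) co-exposure of 2,000 cells/well to 5-fluorouridine and compound at 37 °C preceded detection. Luciferase was quantified via ONE-Glo luminescence; loss of signal denotes inhibition.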
TDP1 cell CPT: growth inhibition of DT40 Tdp1-/-;hTDP1 cells with camptothecin (screen for TDP1 inhibitors); Potency, µM (top dose mostly 46.2 µM), most hits filed as inhibitors; chicken DT40 Tdp1-/-;hTDP1 cells + 20 nM CPT, ATP luminescence, 48 h; 420,000 tested, 12% active; also: nearly all actives have a fitted effect of over 55% in size
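Cell growth measured by CellTiter-Glo luminescence after a minimum 48 h, 37 C compound exposure with 20 nM CPT in Tdp1-knockout DT40 cells stably expressing hTDP1, seeded 400/well; qHTS titration format.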
HT1080 IDH1KD tx: HT-1080 IDH1 knockdown cell toxicity (counter line) | HT-1080 IDH1 knockdown viability, ATP luminescence, 48 h | Potency, µM (titrated, usually from 46.1 µM), hits mostly cytotoxic | 360,000 tested, 2% active | AID 686971
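Cytotoxicity counter-line: IDH1KD HT-1080, 48 h, CellTiter-Glo. Curves classed by r2, magnitude and activity.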
A number is an active result; – = inactive; ? = inconclusive; · = no result given; [ ] = dose if it differs, or a comment. Unless noted, calls follow the shape of the dose curve; as a rule, active = well fitted curve in the direction sought with a large enough effect; inconclusive = small, poorly fitted or top-dose-only effect, or another doubt; inactive = no such curve, though single readings can be large; an effect the other way counts as inactive or inconclusive.

SMILES	HT1080NT lethal	IL-1B inflam inh	TDP1 cell noCPT	ELG1 DNA repair	TDP1 cell CPT	HT1080 IDH1KD tx
O=C(c1ccc(-n2c(SCc3cc(F)ccc3F)nc3ccccc3c2=O)cc1)N1CCOCC1	–	–	26µM	?	12µM	–
COc1ccc(N2CCN(C(=S)Nc3ccccc3)CC2)cc1	–	–	–	–	–	–
COc1ccc(NC(=O)COc2ccc(S(=O)(=O)NC3CCCCC3)cc2)c(OC)c1	·	·	16µM	·	15µM	·
CCCCCn1c(N2CCC(Cc3ccccc3)CC2)nc2c1c(=O)[nH]c(=O)n2C	20.6µM	-86.7	?	·	7.31µM	?
COc1cccc(CNC(=O)c2nc(Cn3nc(C)c(Br)c3C)no2)c1	·	·	?	·	–	·
CCN(C(=O)CSc1nc(C)nc2sc3c(c12)CCC3)C1CCS(=O)(=O)C1 (stereo unspecified)	–	–	21µM	?	?	–
Cc1ccc(-c2c(C(=O)NCc3ccccc3)oc(=O)c3ccccc23)cc1	–	–	?	–	?	–
CCOc1ccc(-n2nc(CO)c(C(=O)NCc3ccc(Cl)cc3)n2)cc1	·	·	–	·	–	·
CCCCNCC#CCOc1cc(C)ccc1C(C)C	–	-69.9	?	?	?	–
Cc1oc(-c2ccccc2)cc1C(=O)Nc1cccc2ccccc12	–	-66.4	–	?	–	–
Cc1ccc(S(=O)(=O)N(CC(=O)Nc2cccnc2)c2cccc(Br)c2)cc1	?	–	16µM	?	?	?
Cc1ccc(OCC(=O)Nc2ccc3c(c2)nc(CCN2CCCCC2)n3C)cc1	–	-61	?	–	?	–
Cc1cnc(C(=O)OC(C(=O)c2c[nH]c3ccccc23)c2ccccc2)cn1 (stereo unspecified)	–	–	–	?	–	–
COc1ccc(/C=C/C(=O)N2CCN(c3ccccn3)CC2)c2ccccc12	–	–	25.9µM	–	?	–
Cc1nc(C(C)NC2CCN(c3cccc(NC(=O)c4ccncc4)c3)CC2)cs1 (stereo unspecified)	·	·	–	·	?	·
Cc1ccc(CN2CCOc3ccc(CN4CCC(Oc5cccnc5)CC4)cc3C2)o1	·	·	?	·	–[9.04 µM]	·
COC(=O)C(Cc1ccccc1)NC(=O)CC(C)CC(=O)Nc1ccc(C)cc1 (stereo unspecified)	–	–	–	–	–	–
CC1(C(=O)NS(=O)(=O)c2ccc(Cl)cc2)CCN1C(=O)C1(c2ccccc2)CCCC1 (stereo unspecified)	–	–	?	·	?	–
CCOc1cc(CN2CCN(c3cccc(C(F)(F)F)c3)CC2)ccc1OC	–	-56.3	16.4µM	25.9µM	?	–
CCOC(=O)c1cnc2c(C)c(Cl)ccc2c1NCCCN1CCOCC1	–	?	?	–	?	–
O=C(CSc1nc2nn(-c3ccccc3)c(=O)c-2c2n1CCCCC2)Nc1ccc(F)cc1F	–	-56	–	–	–	–
COc1ccc(-n2nc(C(=O)NCC(=O)NCc3cccc(F)c3)c3ccccc3c2=O)cc1Cl	–	–	?	–	–	–
O=C(Nc1ccc2c(c1)OCCO2)c1ccccc1	–	–	–	?	–	–
COc1cc(C(=O)Nc2ccc3nc(N4CCN(C)CC4)cc(C)c3c2)cc(OC)c1OC	?	–	?	?	?	?
CC(C)CC(C(=O)O)N(Cc1ccccc1)Cc1ccccc1 (stereo unspecified)	–	–	?	–	–	–
CCCCC(=O)N(C)c1c(CC)nc2c(OCc3cccc(Cl)c3)cccn12	?	–	23µM	·	?	?
Nc1ccc(-n2nncc2-c2ccc(Cl)cc2)cc1	–	–	–	–	–	–
O=C(Nc1nc2c(F)cc(F)cc2s1)c1ccccn1	?	–	0.73µM	?	0.65µM	6.5µM
